In PubChem BioAssay:
Activity calls are given as the source filed them.

Key:
[1] = binders of probe aFSTL3 on microarray, primary screen, stem cell growth factor project, biochemical, small-molecule microarray, fluorescence 635/667 (AID 1064); conditions: higher = more signal;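 further: measures binding of the biotinylated anti-FSTL3 antibody to printed compounds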
[2] = binders from COS7 lysate, DM2A8 probe, primary screen, torsin A project, cell lysate, small-molecule microarray, fluorescence 635/667 (AID 1065); conditions: higher = more signal, COS7 lysate expressing mutant human TOR1A
[3] = binders of probe aFGF2 on microarray, primary screen, stem cell growth factor project, biochemical, small-molecule microarray, fluorescence 635/667 (AID 1067); conditions: higher = more signal;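 further: measures binding of biotinylated aFGF2 protein to printed compounds on slides; z-score merges feature fluorescence and signal-to-noise across triplicate slides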
[4] = binders of probe aFGF10 on microarray, primary screen, stem cell growth factor project, biochemical, small-molecule microarray, fluorescence 635/667 (AID 1071); conditions: higher = more signal;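 further: score merges 667 nm spot intensity and signal to noise from triplicate slides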
[5] = biological target: Neurogenic locus notch homolog protein 2 (Homo sapiens) (UniProt Q04721); experiment: Notch2 binders on small-molecule microarrays, primary screen, biochemical, small-molecule microarray, 635 nm fluorescence, stem cell growth factors (AID 1073); conditions: Notch2 binding, higher = more signal
[6] = biological target: Pro-neuregulin-1, membrane-bound isoform (Homo sapiens) (UniProt Q02297); experiment: NRG1 binders on small-molecule microarrays, primary screen, psychiatric disease protein project, biochemical, small-molecule microarray, fluorescence 635/667 (AID 1075); conditions: NRG1 binding, 635 nm fluorescence, higher = more signal;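 further: score combines 667 nm spot fluorescence with signal to noise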
Chain of Pro-neuregulin-1, membrane-bound isoform (Homo sapiens) (Q02297 whole entry, looked up, the tested form may be a part, canonical isoform): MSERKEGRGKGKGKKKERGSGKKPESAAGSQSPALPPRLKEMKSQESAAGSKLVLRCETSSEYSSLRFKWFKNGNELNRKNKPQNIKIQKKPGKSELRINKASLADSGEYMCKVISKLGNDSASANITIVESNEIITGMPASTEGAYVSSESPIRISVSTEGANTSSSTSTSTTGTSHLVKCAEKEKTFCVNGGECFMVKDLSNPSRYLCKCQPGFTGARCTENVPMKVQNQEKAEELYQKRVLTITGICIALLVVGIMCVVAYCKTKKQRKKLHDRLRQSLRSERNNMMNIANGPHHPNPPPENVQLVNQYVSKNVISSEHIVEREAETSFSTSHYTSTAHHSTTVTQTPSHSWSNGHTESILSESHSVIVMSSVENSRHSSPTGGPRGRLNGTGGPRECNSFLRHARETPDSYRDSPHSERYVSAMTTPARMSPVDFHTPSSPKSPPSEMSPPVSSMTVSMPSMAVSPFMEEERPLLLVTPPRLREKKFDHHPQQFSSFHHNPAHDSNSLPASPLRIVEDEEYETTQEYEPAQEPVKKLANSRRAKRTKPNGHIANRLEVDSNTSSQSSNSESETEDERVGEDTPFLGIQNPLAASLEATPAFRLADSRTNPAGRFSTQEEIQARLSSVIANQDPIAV

[7] = test system: Neuregulin-1 EGF-like domain; experiment: binders of neuregulin-1 EGF-like domain, primary screen, biochemical, small-molecule microarray, 635 nm fluorescence (AID 1081); conditions: small-molecule microarray binding, higher = more signal;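 further: binding of the protein to compounds printed on small-molecule microarray slides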
[8] = FRG1 promoter luciferase signal modulators, primary screen, FRG1 inhibition for FSHD, cell-based, C2C12 myotubes, firefly/Renilla luciferase, luminescence (AID 1084); conditions: higher = more signal, called active from +8 up or from −8 down
[9] = binders of probe aFST on microarray, primary screen, stem cell growth factor project, biochemical, small-molecule microarray, fluorescence 635/667 (AID 1086); conditions: higher = more signal;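 further: score merges 667 nm fluorescence with signal-to-noise of each printed compound spot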
[10] = binders of probe aHhip on microarray, primary screen, stem cell growth factor project, biochemical, small-molecule microarray, fluorescence 635/667 (AID 1087); conditions: higher = more signal;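 further: score merges spot fluorescence at 667nm with spot signal to noise ratio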
[11] = test system: PRMT1 (protein arginine N-methyltransferase 1); experiment: PRMT1 binders on small-molecule microarrays, primary screen, biochemical, small-molecule microarray, 635 nm fluorescence (AID 1088); conditions: small-molecule microarray binding, higher = more signal;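 further: binding of Prmt1 protein to compounds spotted on small-molecule microarray slides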
[12] = yeast growth modulation, basal conditions, primary screen, YJM789 clinical isolate, OD600, 24 h (AID 1089);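 further: growth of clinical yeast isolate S. cerevisiae YJM 789 seeded 1000 cells per well; test concentration not given here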; conditions: S. cerevisiae YJM789 growth, higher = more signal, called active from +8 up or from −8 down
[13] = fission yeast growth modulation, primary screen, strain 972, OD600, 24 h, no modulator (AID 1090);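 further: basal condition with compound alone and no growth modifier present; test concentration not given here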; conditions: S. pombe 972 growth, higher = more signal, called active from +8 up or from −8 down
[14] = S. cerevisiae growth modulation with rapamycin, primary screen, strain BY4716, OD600, 96 h (AID 1091); conditions: higher = more signal, called active from +8 up or from −8 down; further: test concentration not given here
[15] = biological target: Torsin-1A-interacting protein 2 (Homo sapiens) (UniProt Q8NFQ8); experiment: LULL1 binders on small-molecule microarray, primary screen, cell lysate, human LULL1 lysate, 635/667 nm fluorescence (AID 1092); conditions: hLULL1 lysate binding, 635 nm fluorescence, higher = more signal;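 further: probe is lysate of COS7 cells overexpressing human LULL1; score merges per-feature 667 nm fluorescence with signal-to-noise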
Chain of Torsin-1A-interacting protein 2 (Homo sapiens) (Q8NFQ8 whole entry, looked up): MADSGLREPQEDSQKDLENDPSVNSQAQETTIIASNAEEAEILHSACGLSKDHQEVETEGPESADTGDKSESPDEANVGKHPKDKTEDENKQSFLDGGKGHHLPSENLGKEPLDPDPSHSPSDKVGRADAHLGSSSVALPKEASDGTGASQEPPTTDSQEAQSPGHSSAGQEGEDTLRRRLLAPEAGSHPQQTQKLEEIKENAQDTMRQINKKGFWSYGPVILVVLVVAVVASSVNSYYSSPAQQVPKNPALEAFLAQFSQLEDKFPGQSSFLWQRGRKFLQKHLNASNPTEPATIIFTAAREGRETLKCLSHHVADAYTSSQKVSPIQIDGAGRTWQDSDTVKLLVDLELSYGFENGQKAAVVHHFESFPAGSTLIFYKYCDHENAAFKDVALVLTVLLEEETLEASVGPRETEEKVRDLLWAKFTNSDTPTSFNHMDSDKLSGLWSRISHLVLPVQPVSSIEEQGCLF

[16] = E. coli growth modulation, two-sided OD650, primary screen, E. coli filamentation project, strain DRC41, 24 h (AID 1093); conditions: OD650, 24 h, higher = more signal, called active from +8 up or from −8 down;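 further: MC1000 strain lacking acrAB efflux and sulA so SOS filamentation is blocked; test concentration not given here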
[17] = small-molecule microarray binders of probe aLefty2, primary screen, biochemical, biotinylated probe, 635/667 nm fluorescence (AID 1094); conditions: higher = more signal;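 further: score merges spot fluorescence near 667 nm with spot signal-to-noise ratio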
[18] = test system: Noggin (protein binding on small-molecule microarray); experiment: Noggin binders on small-molecule microarray, primary screen, biochemical, 635/667 nm fluorescence (AID 1095); conditions: 635 nm fluorescence, higher = more signal;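 further: score merges 667 nm feature fluorescence with signal to noise over triplicate slides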
[19] = biological target: Neurogenic locus notch homolog protein 3 (Homo sapiens) (UniProt Q9UM47); experiment: NOTCH3 binders on small-molecule microarray, primary screen, biochemical, 635/667 nm fluorescence (AID 1096); conditions: NOTCH3 binding, 635 nm fluorescence, higher = more signal
Chain of Neurogenic locus notch homolog protein 3 (Homo sapiens) (Q9UM47 whole entry, looked up): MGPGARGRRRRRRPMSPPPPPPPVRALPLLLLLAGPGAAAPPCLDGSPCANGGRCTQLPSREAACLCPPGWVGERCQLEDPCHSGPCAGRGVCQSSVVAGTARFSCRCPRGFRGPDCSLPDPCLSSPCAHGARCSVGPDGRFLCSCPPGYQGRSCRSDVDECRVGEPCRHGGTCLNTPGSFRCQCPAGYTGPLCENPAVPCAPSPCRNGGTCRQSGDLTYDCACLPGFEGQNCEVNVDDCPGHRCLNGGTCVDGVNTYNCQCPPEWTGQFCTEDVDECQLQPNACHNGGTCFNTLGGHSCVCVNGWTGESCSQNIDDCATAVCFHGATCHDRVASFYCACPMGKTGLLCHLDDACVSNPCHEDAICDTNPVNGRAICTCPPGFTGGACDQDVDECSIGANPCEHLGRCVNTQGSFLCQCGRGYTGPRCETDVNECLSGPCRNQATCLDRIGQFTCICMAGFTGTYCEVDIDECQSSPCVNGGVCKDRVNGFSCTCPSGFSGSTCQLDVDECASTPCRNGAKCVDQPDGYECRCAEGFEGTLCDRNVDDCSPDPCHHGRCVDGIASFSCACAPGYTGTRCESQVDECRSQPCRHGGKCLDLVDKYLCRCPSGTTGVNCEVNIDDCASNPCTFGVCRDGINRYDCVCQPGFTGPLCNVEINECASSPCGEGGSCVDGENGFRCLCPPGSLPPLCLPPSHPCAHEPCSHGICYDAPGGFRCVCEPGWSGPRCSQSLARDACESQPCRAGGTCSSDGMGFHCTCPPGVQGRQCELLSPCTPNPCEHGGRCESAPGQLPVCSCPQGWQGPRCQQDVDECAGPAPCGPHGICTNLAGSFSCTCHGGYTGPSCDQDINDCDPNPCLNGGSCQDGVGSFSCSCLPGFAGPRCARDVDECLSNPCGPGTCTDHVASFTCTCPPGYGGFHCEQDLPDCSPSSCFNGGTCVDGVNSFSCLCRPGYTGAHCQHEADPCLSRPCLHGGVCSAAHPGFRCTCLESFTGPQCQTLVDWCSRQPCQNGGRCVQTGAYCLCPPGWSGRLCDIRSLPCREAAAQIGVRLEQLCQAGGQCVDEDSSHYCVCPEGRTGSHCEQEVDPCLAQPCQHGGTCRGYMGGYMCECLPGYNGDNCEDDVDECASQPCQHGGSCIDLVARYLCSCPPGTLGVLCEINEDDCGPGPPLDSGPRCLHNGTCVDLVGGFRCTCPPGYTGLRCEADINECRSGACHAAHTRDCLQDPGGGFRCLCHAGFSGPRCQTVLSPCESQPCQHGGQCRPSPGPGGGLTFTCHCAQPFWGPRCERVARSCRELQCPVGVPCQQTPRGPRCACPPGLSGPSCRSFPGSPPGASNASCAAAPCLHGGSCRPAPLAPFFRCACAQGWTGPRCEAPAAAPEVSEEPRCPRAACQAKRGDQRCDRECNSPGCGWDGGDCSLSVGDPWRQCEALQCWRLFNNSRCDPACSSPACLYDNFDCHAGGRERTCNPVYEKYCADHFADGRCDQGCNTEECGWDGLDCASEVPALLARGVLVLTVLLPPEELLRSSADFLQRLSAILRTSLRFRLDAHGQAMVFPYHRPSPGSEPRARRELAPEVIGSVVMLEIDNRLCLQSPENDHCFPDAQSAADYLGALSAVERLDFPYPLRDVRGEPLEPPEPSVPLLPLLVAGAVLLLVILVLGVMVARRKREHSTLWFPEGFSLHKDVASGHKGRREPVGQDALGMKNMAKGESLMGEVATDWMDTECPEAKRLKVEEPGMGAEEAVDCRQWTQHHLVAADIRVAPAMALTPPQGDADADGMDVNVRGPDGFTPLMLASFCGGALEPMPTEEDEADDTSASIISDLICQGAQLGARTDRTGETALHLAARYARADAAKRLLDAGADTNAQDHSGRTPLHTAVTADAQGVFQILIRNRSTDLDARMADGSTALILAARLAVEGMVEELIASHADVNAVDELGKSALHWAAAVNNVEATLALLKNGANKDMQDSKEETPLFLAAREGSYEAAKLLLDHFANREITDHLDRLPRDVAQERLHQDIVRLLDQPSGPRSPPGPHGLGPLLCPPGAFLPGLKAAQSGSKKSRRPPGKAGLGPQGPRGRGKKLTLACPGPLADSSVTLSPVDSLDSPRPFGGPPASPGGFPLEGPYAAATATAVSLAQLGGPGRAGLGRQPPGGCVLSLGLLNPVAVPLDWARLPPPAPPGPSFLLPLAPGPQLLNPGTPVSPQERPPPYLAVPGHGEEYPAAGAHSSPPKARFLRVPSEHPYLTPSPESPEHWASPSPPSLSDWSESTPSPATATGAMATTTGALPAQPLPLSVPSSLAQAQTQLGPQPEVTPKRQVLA

[20] = small-molecule microarray binders of probe aEGFR, primary screen, biochemical, biotinylated probe, 635/667 nm fluorescence (AID 1097); conditions: higher = more signal;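 further: probe is a biotinylated anti-EGFR antibody binding compounds printed on slides; score combines fluorescence near 667 nm and signal to noise of each spot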

| Compound | composite z-score [1] | composite z-score [2] | composite z-score [3] | composite z-score [4] | composite z-score [5] | composite z-score [6] | composite z-score [7] | z-score [8] | composite z-score [9] | composite z-score [10] | composite z-score [11] | z-score [12] | z-score [13] | z-score [14] | composite z-score [15] | z-score [16] | composite z-score [17] | composite z-score [18] | composite z-score [19] | composite z-score [20] |
| --- | --- | --- | --- | --- | --- | --- | --- | --- | --- | --- | --- | --- | --- | --- | --- | --- | --- | --- | --- | --- |
| O=C(NCC(O)CO)[C@@]1(Cc2ccccc2)COC(c2ccc(OCCCO)cc2)=N1 (stereo not given in full) | 0.213 | -0.0995 | -0.083 | 0.138 | -0.0908 | 0.736 | 0.698 | 0.518 (inactive) | 0.112 | -0.12 | -0.546 | 0.0965 (inactive) | -0.92 (inactive) | -0.639 (inactive) | 1.1 | 0.869 (inactive) | -0.0809 | -0.891 | -1.18 | 0.132 |
| O=C1O[C@@H](c2ccccc2)[C@@H](c2ccccc2)N2[C@@H](c3ccccc3OCCO)[C@]3(C(=O)Nc4ccc(C#CC5(O)CCCCCC5)cc43)[C@@H](C(=O)NC[C@H](O)c3ccccc3)[C@H]12 | 1.99 | 0.142 | 0.0924 | 1.03 | 0.81 | 1.75 | 1.24 | -1.2 (inactive) | 1.74 | 0.0145 | 1.55 | 1.77 (inactive) | 1.16 (inactive) | 4.86 (inactive) | 3.08 | -0.371 (inactive) | 0.161 | 1.69 | 1.05 | 0.146 |
| CCCCN1CC=CC23O[C@@H]4C=CCCOC(=O)C4[C@H]2C(=O)N(CCCO)[C@@H]3C1=O (stereo not given in full) | -0.0115 | -0.265 | -0.147 | -0.609 | -1.08 | -0.931 | -0.053 | 0.211 (inactive) | -0.277 | -0.191 | -0.253 | -0.174 (inactive) | -0.788 (inactive) | -0.497 (inactive) | -0.748 | 1.02 (inactive) | -0.172 | 0.217 | -1.68 | -0.244 |
| COc1ccc([Si](C)(C)[C@@H]2[C@@H](CCn3cc([C@H](O)c4ccccc4)nn3)O[C@]3(C(=O)N(C)c4ccccc43)[C@H]2C)cc1 | -0.266 | 0.356 | -0.0468 | 0.181 | 0.0572 | 0.0939 | 0.448 | -1.31 (inactive) | -0.108 | -0.391 | 0.384 | -0.842 (inactive) | 0.324 (inactive) | -0.112 (inactive) | 1.96 | -0.036 (inactive) | -0.166 | -0.133 | -0.0523 | -0.0828 |
| COCCOC(=O)N1C(=O)[C@@]2(c3ccccc31)[C@H](C(=O)N1CCCCCCC1)[C@H]1C(=O)O[C@H](c3ccccc3)[C@H](c3ccccc3)N1[C@@H]2c1ccccc1OCCO | 3.82 | 1.77 | 0.679 | 0.684 | 1.3 | 1.84 | 1.38 | -0.91 (inactive) | 3.36 | 3.52 | 1.53 | 0.749 (inactive) | 0.238 (inactive) | 5.75 (inactive) | 3.61 | -0.737 (inactive) | 1.67 | 0.785 | 1.06 | 1.03 |
| C=C(CCCC)/C(=C/C[C@@H](OC(=O)c1ccncc1)c1ccc(CO)o1)c1cc(C(=O)OC)ccc1OC | -0.489 | 1.44 | -0.0887 | 0.318 | 0.738 | 1.52 | 1.27 | -0.986 (inactive) | 0.448 | 0.0722 | 1.45 | -0.169 (inactive) | -1.75 (inactive) | -0.331 (inactive) | 2.3 | 0.635 (inactive) | -0.101 | 0.752 | 1.07 | 0.107 |
| COC(=O)C(CC#Cc1ccc2c(c1)[C@]1(C(=O)N2)[C@H](C(=O)N2CCCCCCC2)[C@H]2C(=O)O[C@H](c3ccccc3)[C@H](c3ccccc3)N2[C@@H]1c1ccccc1OCCO)C(=O)OC | 3.68 | 2.84 | 1.03 | 1.26 | 1.75 | 2.65 | 1.38 | 0.695 (inactive) | 3.61 | 3.1 | 1.54 | 0.293 (inactive) | -0.97 (inactive) | 0.172 (inactive) | 5.3 | -0.823 (inactive) | 1.89 | 2.44 | 1.02 | 1.46 |
| O=C1C2C=CC(C(O)c3ccc(Br)cc3)N(n3cnnc3)C2C(=O)N1Cc1ccccc1 (stereo not given) | -0.0627 | 0.52 | 0.0488 | 0.533 | 1.3 | 0.0603 | 0.722 | 0.258 (inactive) | 0.549 | 0.134 | 1.56 | -26.6 (active) | -16 (active) | 0.881 (inactive) | 2.83 | -0.415 (inactive) | 0.126 | 0.57 | 1.03 | 0.115 |
| CCCCC(=O)N(Cc1ccccc1F)[C@@H]1CC(C(=O)NCCO)=C[C@H](Oc2c(I)cc(CO)cc2OC)[C@H]1O | -0.451 | 0.686 | -0.0462 | 0.228 | 1.17 | 1.47 | 1.42 | -0.84 (inactive) | 0.442 | 0.27 | 1.54 | 0.41 (inactive) | -1.91 (inactive) | -1.02 (inactive) | 1.83 | 0.772 (inactive) | -0.0718 | 2.04 | 1.04 | 0.0209 |
